# Measured values: PubChem BioAssay AID1159580 (chemical genetic matrix, 2015)
# Hit rate of the full screen: of about 5,500 compounds, about 2,000 (36%) were called active. About 18% were inconclusive and are not listed. This is one part of the list. A number with no mark means an inactive call. Rule as the data show it: active = normalized growth mostly below about 0.91 (no sharp cut-off); inconclusive = no clear call, values can overlap the other calls; inactive = mostly above about 0.92.
# Experiment: chemical genetic growth profiling, strain panel (AID 1159580);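 also: tested at 20 µM; growth read once vehicle control cultures reached saturation at 30 °C; 1 = growth at the plate median or of vehicle wells; lower values mean less growth of the strain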
# Conditions: S. cerevisiae deletion strains, growth OD
# [1] = locus YAL013W, strain DEP1, hits give low values
# [2] = locus YBR229C, strain ROT2, hits give low values
# [3] = locus YCL061C, strain MRC1, hits give low values
# [4] = locus YDL101C, strain DUN1, hits give low values
# [5] = locus YDR150W, strain NUM1, hits give low values
# [6] = locus YEL061C, strain CIN8, hits give low values
# [7] = locus YGR078C, strain PAC10, hits give low values
# [8] = locus YGR229C, strain SMI1, hits give low values
# [9] = locus YHR030C, strain SLT2, hits give low values
# [10] = locus YHR087W, strain rtc3, hits give low values
# [11] = locus YJR043C, strain POL32, hits give low values
# [12] = locus YJR075W, strain HOC1, hits give low values
# [13] = locus YKL190W, strain CNB1, hits give low values
# [14] = locus YLR039C, strain RIC1, hits give low values
# [15] = locus YLR058C, strain SHM2 (second series), hits give low values
# [16] = locus YLR085C, strain ARP6, hits give low values
# [17] = locus YLR262C, strain YPT6, hits give low values
# [18] = locus YML094W, strain GIM5, hits give low values
# [19] = locus YMR219W, strain ESC1, hits give low values
# [20] = locus YMR263W, strain SAP30, hits give low values
# [21] = locus YMR307W, strain GAS1, hits give low values
# [22] = locus YNL153C, strain GIM3, hits give low values
# [23] = locus YNL298W, strain CLA4 (second series), hits give low values
# [24] = locus YNL322C, strain KRE1, hits give low values
# [25] = locus YNR030W, strain Alg12, hits give low values
# [26] = locus YPL055C, strain LGE1, hits give low values
# [27] = locus YPL241C, strain CIN2, hits give low values
# [28] = locus YPR135W, strain CTF4, hits give low values
# [29] = locus YAL040C, strain CLN3, hits give low values
# [30] = locus YCL061C, strain MRC1 (second series), hits give low values
# [31] = locus YDR363W, strain ESC2, hits give low values
# [32] = locus YER002W, strain NOP16, hits give low values
# [33] = locus YNL197C, strain WHI3, hits give low values
# [34] = locus YNL224C, strain SQS1, hits give low values
# [35] = locus YOR083W, strain WHI5 (second series), hits give low values
structure (smiles),measurement,setting,value
CC(O)CNc1ccc(C(F)(F)F)cc1[N+](=O)[O-] (centres undefined),normalized growth,[1],1.01
same,normalized growth,[2],1.01
same,normalized growth,[3],1.03
same,normalized growth,[4],1.03
same,normalized growth,[5],1.04
same,normalized growth,[6],0.997
same,normalized growth,[7],1.02
same,normalized growth,[8],0.993
same,normalized growth,[9],0.987
same,normalized growth,[10],1
same,normalized growth,[11],1.02
same,normalized growth,[12],1.04
same,normalized growth,[13],1.02
same,normalized growth,[14],1.08
same,normalized growth,[15],0.998
same,normalized growth,[16],0.989
same,normalized growth,[17],0.985
same,normalized growth,[18],0.947
same,normalized growth,[19],1
same,normalized growth,[20],1.02
same,normalized growth,[21],1.03
same,normalized growth,"locus YNL128W, strain TEP1, hits give low values",1.02
same,normalized growth,[22],0.998
same,normalized growth,[23],1.05
same,normalized growth,[24],1
same,normalized growth,[25],0.999
same,normalized growth,[26],0.966
same,normalized growth,[27],1.01
same,normalized growth,[28],1.01
O=[N+]([O-])c1cc(C(F)(F)F)ccc1NCCCn1ccnc1,normalized growth,[1],1.01
same,normalized growth,[2],1.01
same,normalized growth,[4],1.06
same,normalized growth,"locus YDL134C, strain PPH21, hits give low values",0.976
same,normalized growth,[5],1.04
same,normalized growth,[6],0.988
same,normalized growth,[7],1.03
same,normalized growth,[9],1.1
same,normalized growth,[10],0.965
same,normalized growth,[11],1.04
same,normalized growth,[12],1.04
same,normalized growth,[13],0.994
same,normalized growth,[14],1.08
same,normalized growth,[15],1
same,normalized growth,[16],1.03
same,normalized growth,[17],1
same,normalized growth,[18],1.01
same,normalized growth,[19],0.991
same,normalized growth,[20],1.03
same,normalized growth,[22],1.04
same,normalized growth,[23],1.01
same,normalized growth,[24],0.98
same,normalized growth,[25],1.01
same,normalized growth,[26],0.991
same,normalized growth,[27],1.03
same,normalized growth,[28],1.07
O=C(NCCNc1ccc(C(F)(F)F)cc1[N+](=O)[O-])c1cccs1,normalized growth,[1],0.974
same,normalized growth,[2],0.972
same,normalized growth,[3],0.983
same,normalized growth,[4],0.93
same,normalized growth,[5],0.931
same,normalized growth,[6],0.948
same,normalized growth,[7],0.967
same,normalized growth,[8],0.974
same,normalized growth,[9],0.673 (active)
same,normalized growth,[10],0.973
same,normalized growth,[11],0.978
same,normalized growth,[12],0.998
same,normalized growth,[14],0.838
same,normalized growth,[15],0.967
same,normalized growth,[16],0.775 (active)
same,normalized growth,[17],0.915
same,normalized growth,[18],0.841 (active)
same,normalized growth,[19],0.982
same,normalized growth,[20],1.02
same,normalized growth,[22],0.976
same,normalized growth,[23],0.863
same,normalized growth,[24],0.988
same,normalized growth,[25],0.911
same,normalized growth,"locus YOL006C, strain TOP1, hits give low values",0.778
same,normalized growth,[26],0.771 (active)
same,normalized growth,[27],1.13
same,normalized growth,[28],0.743
CCOC(=O)c1ncn2c1[C@@H]1CCCN1C(=O)c1cc(OC)ccc1-2,normalized growth,[29],0.938
same,normalized growth,[30],1.01
same,normalized growth,[31],1
same,normalized growth,[32],1.01
same,normalized growth,[8],1.05
same,normalized growth,[21],0.981
same,normalized growth,"locus YNL175C, strain NOP13, hits give low values",1.04
same,normalized growth,[33],1.03
same,normalized growth,[34],1.01
same,normalized growth,[24],1.02
same,normalized growth,[35],1.04
same,normalized growth,[26],1.05
same,normalized growth,[27],1.01
CCCN(CCC)[C@@H]1CCc2c(F)ccc(O)c2C1,normalized growth,[1],1.01
same,normalized growth,[29],1.01
same,normalized growth,[30],1.01
same,normalized growth,[5],0.983
same,normalized growth,[31],1.01
same,normalized growth,[32],1
same,normalized growth,[12],1.02
same,normalized growth,[20],1.01
same,normalized growth,[21],1
same,normalized growth,[33],0.992
same,normalized growth,[34],0.999
same,normalized growth,[35],1.01
same,normalized growth,[26],1.01
same,normalized growth,[27],1
